# Assay results: PubChem BioAssay (Tox21)
# Several values for one entry are separate records, joined by “and”; a condition that tells them apart may be missing. Equal values may be shown once. Inconclusive results are not listed. Where a call stands in place of a potency, no number is given. Some structures have more than one record in an assay (separate samples or runs), and their calls can disagree. Activity calls are given as the source filed them. Unless noted, calls follow the shape of the dose curve; as a rule, active = well fitted curve in the direction sought with a large enough effect in the repeat runs; inconclusive = weak or mixed curves; inactive = no such curve, though single readings can be large; an effect the other way counts as inactive or inconclusive.
# Columns and labels:
# [1] = qHTS assay to identify small molecule antagonists of the estrogen related receptor (ERR) signaling pathway from Tox21 library - cell viability counter screen (AID 1224834); also: nearly all actives have a fitted effect of over 30% in size; also: potency is read from the fitted curve at half-maximal effect
# How it was run: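 After 17.5 h of compound exposure at 37 C, ERR cells are incubated with CellTiter-Fluor for 30 min and fluorescence intensity serves as the viability measure.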
# [2] = target: Luciferin 4-monooxygenase (Photinus pyralis) (UniProt P08659); assay: qHTS assay to identify small molecule inhibitors of firefly luciferase (AID 1224835); also: nearly all actives have a fitted effect of over 25% in size; also: potency is read from the fitted curve at half-maximal effect
# How it was run: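 Quantitative HTS format; KM concentrations of both substrates. Purified P. pyralis FLuc activity quantified from luminescence images.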
# [3] = qHTS assay to identify small molecule agonists of the constitutive androstane receptor (CAR) signaling pathway - cell viability counter screen (AID 1224836); also: nearly all actives have a fitted effect of over 45% in size; also: potency is read from the fitted curve at half-maximal effect
# How it was run: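 Cells were seeded and incubated 4 hrs. Compounds were added across 15 concentrations together with PK11195 at 0.75 uM final. Plates were incubated 23 hrs at 37 C. CellTiter-Fluor was added and fluorescence measured.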
# [4] = qHTS assay to identify small molecule antagonists of the constitutive androstane receptor (CAR) signaling pathway - cell viability counter screen (AID 1224837); also: nearly all actives have a fitted effect of over 45% in size; also: potency is read from the fitted curve at half-maximal effect
# How it was run: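 Counter screen run in HepG2-CYP2B6-hCAR cells: 4 hr settle, compound titration (15 concentrations) with 50 nM CITCO, 23 hr at 37 C/5% CO2, CellTiter-Fluor fluorescence.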
# [5] = target: Nuclear receptor subfamily 1 group I member 3 (Homo sapiens) (UniProt Q14994); assay: qHTS assay to identify small molecule agonists of the constitutive androstane receptor (CAR) signaling pathway (AID 1224839); also: nearly all actives have a fitted effect of over 15% in size; also: potency is read from the fitted curve at half-maximal effect;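 as to activation: HepG2 cells stably carrying human CAR and a CYP2B6 luciferase reporter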
# How it was run: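 Cells were plated and incubated 4 hrs, then dosed with compounds at 15 concentrations. PK11195 was added to 0.75 uM final. After 24 hrs at 37 C, luciferase luminescence was measured.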
# [6] = qHTS assay to identify small molecule antagonists of the estrogen related receptor signaling pathway with the pleiotropic PPARgamma coactivator (PGC) from Tox21 10K library - cell viability counter screen (AID 1224840; active = well fitted cell-killing curve with a large enough effect in the repeat runs, not every such curve was filed as active; also: nearly all actives have a fitted effect of over 40% in size; also: potency is read from the fitted curve at half-maximal effect)
# How it was run: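 Following seeding of 2,000 PGC/ERR cells/well and 6 hours' incubation, test compounds were delivered in DMSO. The plates then sat 17.5 hours at 37 C before a fluorogenic live-cell protease reagent (CellTiter-Fluor) was read after 30 min.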
# [7] = target: Thyrotropin receptor (Homo sapiens) (UniProt P16473); assay: qHTS assay to identify small molecule agonists of the thyroid stimulating hormone receptor (TSHR) signaling pathway (AID 1224843; calls by dose curve; also: nearly all actives have a fitted effect of over 45% in size; also: potency is read from the fitted curve at half-maximal effect)
# How it was run: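 TSHR-expressing HEK293 cells (800 per well) were exposed to compounds for 30 min at room temperature. cAMP was then detected by HTRF competition with cAMP-d2 and anti-cAMP cryptate, read after 1 h at room temperature. Fifteen concentrations, triplicate.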
# [8] = qHTS assay to identify small molecule agonists of the hypoxia (HIF-1) signaling pathway - cell viability counter screen (AID 1224844; calls by dose curve; also: nearly all actives have a fitted effect of over 50% in size; also: potency is read from the fitted curve at half-maximal effect)
# How it was run: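 Cells (HRE-bla ME-180, 2,000 per well) sat 5 hrs at 37C, got compound for 17 hrs, were read for CCF4-AM FRET, and were finally lysed with CellTiter-Glo for a 30 min room-temperature luminescence read.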
# [9] = qHTS assay to identify small molecule agonists of H2AX (AID 1224845; active = well fitted activation curve with a large enough effect in the signal ratio in the repeat runs, not every such curve was filed as active; the % refers to the signal ratio)
# How it was run: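 Wild-type CHO-K1 cells plated overnight, then exposed 3 hr at 37C to compounds at 15 concentrations (0.76% DMSO). Lysed, then HTRF anti-pH2AX(S139)-cryptate/anti-H2AX-d2 detection after 24 hr at room temperature; emissions 665 and 620 nm.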
# [10] = qHTS assay to identify small molecule agonists of the hypoxia (HIF-1) signaling pathway (AID 1224846; active = well fitted activation curve with a large enough effect in the signal ratio in the repeat runs, not every such curve was filed as active; the % refers to the signal ratio)
# How it was run: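 A low-serum medium (0.5% dialyzed FBS) holding 2,000 HRE-bla ME-180 cells per well is preincubated for 5 hrs, dosed with compounds by pintool, and kept a further 17 hrs at 37C, 5% CO2 before CCF4-AM FRET detection of beta-lactamase.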
# [11] = qHTS assay to identify small molecule agonists of H2AX - cell viability counter screen (AID 1224847; calls by dose curve; also: nearly all actives have a fitted effect of over 30% in size; also: potency is read from the fitted curve at half-maximal effect)
# How it was run: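 Cytotoxicity counter screen in wild-type CHO-K1 cells: a 3 hr compound treatment at 37C across 15 concentrations, followed by CellTiter-Glo luminescence to gauge viable cells.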
# [12] = qHTS RealTime-Glo MT Cell Viability Assay in HepG2 cells - 24 hour (AID 1224867); also: nearly all actives have a fitted effect of over 50% in size; also: potency is read from the fitted curve at half-maximal effect
# How it was run: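 Tox21 10K library screened in qHTS format on HepG2 cells carrying RealTime-Glo reagents. Compounds were added after a 5 h preincubation, and the luminescent signal from continuous culture was measured repeatedly during 40 h treatment.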
# [13] = A CellTox Green Cytotoxicity Assay to monitor cytotoxicity in HEK293 cells - 0 hour (AID 1224869); also: nearly all actives have a fitted effect of over 50% in size
# How it was run: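 Fluorescence intensity, read at 0, 8, 16, 24, 32 and 40 h of compound treatment, reflected dye binding to DNA of dead HEK293 cells; compounds (23 nL, DMSO) were added 5 h after plating cells with reagent.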
# [14] = qHTS RealTime-Glo MT Cell Viability Assay in HEK293 cells - 32 hour (AID 1224868); also: nearly all actives have a fitted effect of over 50% in size; also: potency is read from the fitted curve at half-maximal effect
# How it was run: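 Luminescence generated by NanoLuc from substrate produced by living HEK293 cells served as the viability signal. Each value reflects the reading at its stated time point during continuous 40 h compound exposure at 37 C.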
# [15] = qHTS assay to identify small molecule antagonists of the estrogen related receptor signaling pathway with the pleiotropic PPARgamma coactivator (PGC) from Tox21 10K library (AID 1224841; call rule not given here; also: potency is read from the fitted curve at half-maximal effect)
# How it was run: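 qHTS antagonist format: PGC/ERR cells, 2k/well, compound in DMSO by pin transfer after 6 h attachment, 18 h treatment at 37 C, One-Glo luminescence read at 30 min.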
# [16] = qHTS assay to identify small molecule antagonists of the estrogen related receptor (ERR) signaling pathway from Tox21 library (AID 1224848); also: nearly all actives have a fitted effect of over 50% in size; also: potency is read from the fitted curve at half-maximal effect
# How it was run: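 Cells: ERR line, 2,000/well; 6 h preincubation 37 C/5% CO2. Cpd in DMSO via pin tool; 18 h, 37 C. ONE-Glo, 30 min RT, luminescence.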
# [17] = qHTS assay to identify small molecule agonists of the estrogen related receptor (ERR) signaling pathway from Tox21 library (AID 1224849; calls by dose curve; also: nearly all actives have a fitted effect of over 15% in size); conditions: ERR reporter cell line, ONE-Glo luciferase, 18 h
# How it was run: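 Screening used an NTP-provided ERR luciferase cell line. Compounds in DMSO were added 6 h after seeding and left 18 h at 37 C before a 30 min ONE-Glo step and luminescence reading.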
# [18] = qHTS assay to identify small molecule agonists of the estrogen related receptor signaling pathway with the pleiotropic PPARgamma coactivator (PGC) from Tox21 10K library (AID 1224842); also: nearly all actives have a fitted effect of over 15% in size
# How it was run: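 PGC/ERR reporter cells (NTP line) were seeded 2,000 per well, rested 6 h at 37 C/5% CO2, then pin-dosed with compounds in DMSO for 18 h at 37 C; luciferase read by One-Glo luminescence after 30 min at room temperature.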
# Luciferin 4-monooxygenase (Photinus pyralis), sequence (P08659 whole entry, looked up): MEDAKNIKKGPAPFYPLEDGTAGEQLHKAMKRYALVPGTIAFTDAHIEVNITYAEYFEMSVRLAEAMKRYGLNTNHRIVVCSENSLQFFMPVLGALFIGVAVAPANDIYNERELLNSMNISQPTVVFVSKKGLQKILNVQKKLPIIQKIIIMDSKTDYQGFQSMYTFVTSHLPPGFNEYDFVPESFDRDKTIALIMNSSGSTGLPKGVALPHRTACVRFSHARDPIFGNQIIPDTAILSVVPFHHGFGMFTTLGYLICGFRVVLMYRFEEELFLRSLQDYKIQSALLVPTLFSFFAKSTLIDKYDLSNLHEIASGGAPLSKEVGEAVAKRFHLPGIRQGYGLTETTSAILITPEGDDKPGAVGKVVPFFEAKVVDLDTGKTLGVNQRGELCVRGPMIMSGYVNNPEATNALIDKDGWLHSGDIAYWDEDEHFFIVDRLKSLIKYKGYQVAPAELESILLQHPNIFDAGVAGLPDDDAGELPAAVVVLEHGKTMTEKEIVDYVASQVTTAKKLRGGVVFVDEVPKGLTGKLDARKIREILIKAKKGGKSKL
# Nuclear receptor subfamily 1 group I member 3 (Homo sapiens), sequence (Q14994 whole entry, looked up): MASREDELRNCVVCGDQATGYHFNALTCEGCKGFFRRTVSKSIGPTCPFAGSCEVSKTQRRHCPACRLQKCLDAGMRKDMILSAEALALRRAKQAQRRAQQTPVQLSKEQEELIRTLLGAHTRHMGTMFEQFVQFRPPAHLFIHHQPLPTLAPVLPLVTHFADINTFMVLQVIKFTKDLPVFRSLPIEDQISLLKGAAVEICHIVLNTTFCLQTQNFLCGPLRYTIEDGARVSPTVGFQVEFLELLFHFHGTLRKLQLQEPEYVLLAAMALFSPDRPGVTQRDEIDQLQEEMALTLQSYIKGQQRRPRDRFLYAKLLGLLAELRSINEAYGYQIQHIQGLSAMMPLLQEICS
# Thyrotropin receptor (Homo sapiens), sequence (P16473 whole entry, looked up): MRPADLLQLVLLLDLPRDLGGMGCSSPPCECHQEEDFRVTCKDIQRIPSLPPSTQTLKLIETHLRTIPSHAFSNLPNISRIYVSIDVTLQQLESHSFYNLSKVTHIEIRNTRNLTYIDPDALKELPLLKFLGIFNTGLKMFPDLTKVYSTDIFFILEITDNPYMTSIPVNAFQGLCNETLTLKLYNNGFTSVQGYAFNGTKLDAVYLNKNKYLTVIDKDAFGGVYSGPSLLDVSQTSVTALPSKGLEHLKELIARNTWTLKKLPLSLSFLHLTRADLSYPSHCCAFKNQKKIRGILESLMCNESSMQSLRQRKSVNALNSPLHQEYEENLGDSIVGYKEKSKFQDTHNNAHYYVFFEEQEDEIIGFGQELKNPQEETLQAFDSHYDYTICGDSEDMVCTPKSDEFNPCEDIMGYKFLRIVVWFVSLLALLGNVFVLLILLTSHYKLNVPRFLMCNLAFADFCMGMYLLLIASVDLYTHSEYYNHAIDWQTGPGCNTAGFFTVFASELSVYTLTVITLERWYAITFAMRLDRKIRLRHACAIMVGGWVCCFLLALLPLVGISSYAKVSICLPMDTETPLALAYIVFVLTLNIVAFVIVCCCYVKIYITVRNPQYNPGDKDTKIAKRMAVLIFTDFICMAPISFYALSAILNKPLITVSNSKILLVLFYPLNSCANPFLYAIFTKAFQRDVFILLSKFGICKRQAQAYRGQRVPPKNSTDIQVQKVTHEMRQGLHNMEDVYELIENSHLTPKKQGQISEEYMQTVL
Compound,Potency [1],Potency [2],Potency [3],Potency [4],Potency [5],Potency [6],Potency [7],Potency [8],outcome [9],Potency [10],Potency [11],Potency [12],Potency [13],Potency [14],Potency [15],Potency [16],"activity change, positive = activation ([17]; at 42.5 µM (top of the series))","activity change, positive = activation ([17]; at 92.4 µM (top of the series))",Potency [18]
OC(CCl)CCl,inactive,inactive,inactive,inactive,inactive,inactive,inactive,inactive,inactive,inactive,inactive,inactive,inactive,,,,,,
CC(=O)CC/C=C(\C)CCC=C(C)C,inactive,inactive,inactive,inactive,inactive,inactive,inactive,inactive,inactive,inactive,inactive,inactive,inactive,inactive,,,,,
O=Cc1ccccc1O,inactive,inactive,inactive,inactive,inactive,inactive,inactive,inactive,inactive,inactive,inactive,inactive,inactive,inactive,,,,,
c1cc(-c2ccncc2)ccn1,inactive,inactive,inactive,inactive,inactive,inactive,inactive,inactive,inactive,inactive,inactive,inactive,inactive,inactive,,,,,
O=C(/C=C/c1ccccc1)OCc1ccccc1,inactive,17.8 µM (active) and 9.77 µM (active),inactive,inactive,29.8 µM (active),inactive,,inactive,inactive,inactive,inactive,inactive,inactive,inactive,inactive,inactive,33.8% (active),36.2% (active),
COc1ccc(C(=O)CC(=O)c2ccc(C(C)(C)C)cc2)cc1,inactive,13.6 µM (active) and inactive,inactive,inactive,inactive,inactive,inactive,inactive,inactive,inactive,inactive,inactive,inactive,29.6 µM (active) and inactive,,,,,
CCC(C)CO (stereo unspecified),inactive,inactive,inactive,inactive,inactive,inactive,inactive,inactive,inactive,inactive,inactive,inactive,inactive,inactive and 24.5 µM (active),inactive,inactive,,1.13% (inactive) and -5.81% (inactive),inactive
C=CC(C)(CCC=C(C)C)OC(C)=O (stereo unspecified),inactive,inactive,inactive,inactive,inactive,inactive,inactive,inactive,inactive,inactive,inactive,inactive,inactive,inactive,,,,,
CC(C)OC=O,inactive,inactive,inactive,inactive,inactive,inactive,inactive,58.4 µM (active) and inactive,inactive,inactive,inactive,inactive,inactive,inactive,inactive,inactive,,-9.53% (inactive) and -2.76% (inactive),inactive
COC(=O)C1=C(C)NC(C)=C(C(=O)OCCN(C)Cc2ccccc2)C1c1cccc([N+](=O)[O-])c1 (stereo unspecified),27.1 µM (active) and 23.7 µM (active),inactive,48.3 µM (active),43 µM (active) and 23.7 µM (active),inactive,30.5 µM (active) and 26.6 µM (active),30.5 µM (active),inactive,inactive,,44.7 µM (active) and 49.2 µM (active),24.4 µM (active) and 10.7 µM (active),inactive,21.7 µM (active) and 16.9 µM (active),,,,,
CCCCC/C=C/C=C/C=O,inactive,inactive,inactive,inactive,inactive,inactive,inactive,,inactive,inactive,inactive,inactive,inactive,inactive,inactive and 54.5 µM (active),inactive and 54.5 µM (active),,-1.92% (inactive) and -41.4% (inactive),inactive
Cc1cccc(C(=O)O)c1,inactive,inactive,inactive,inactive,inactive,inactive,inactive,inactive,inactive,inactive,inactive,inactive,inactive,inactive,inactive,inactive,,0.909% (inactive) and 9.04% (inactive),inactive
CC(=O)O[C@]1(C(C)=O)CC[C@H]2[C@@H]3C=C(Cl)C4=CC(=O)[C@@H]5C[C@@H]5[C@]4(C)[C@H]3CC[C@@]21C,,inactive,inactive,inactive,,inactive,inactive,inactive,inactive,,,,inactive,24.5 µM (active) and inactive,,,,,
COC(=O)c1ccccc1,inactive,inactive,inactive,inactive,,inactive,inactive,inactive,inactive,inactive,inactive,inactive,inactive,inactive and 11 µM (active),,,,,
